Records with an inconclusive call do not appear. Entries that show only a call come without a potency. Activity calls are given as the source filed them. The call rests on the fitted dose curve; in most records, active means well fitted inhibition curve with a large enough effect; inconclusive means small, poorly fitted or top-dose-only effect, or effect the other way; inactive means flat fitted curve, though single readings scatter.
Assay: qHTS for Inhibitors of Plasmodium falciparum (CP250) proliferation (AID 504320)
Settings: P. falciparum CP250 in erythrocytes, SYBR Green DNA, 72 h; series mostly up to 6.7 µM
How it was run: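 Parasite growth measured as SYBR Green DNA fluorescence (ex 485, em 535 nm) after overnight lysis following 72 h culture at 37 °C, 0.3% parasitemia, 2.5% hematocrit. Values normalized against DMSO and 0.29 uM artemisinin controls, with plate-stack correction.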
Potency means the concentration at half of the fitted maximal effect.

Row | SMILES | Potency
1 | CCN1C(=O)[C@@H]2[C@H]3[C@H](O)[C@H](O)CC(=NOC[C@H]4O[C@H](c5ccccc5)C=C[C@H]4Oc4ccc(OC)cc4)[C@@H]3CC[C@H]2C1=O | inactive
2 | CC(=O)[C@@H]1[C@@H](C)N(Cc2ccccc2)C(=O)N[C@H]1c1ccccc1 | inactive
3 | CC(CCC#N)[N+](=O)[O-] (configuration not stated) | inactive
4 | COc1ccc(C(O)C2=CCCC2=O)cc1 (configuration not stated) | inactive
5 | CCOC(=O)CN1C(=O)NC(c2ccccc2)C(C(C)=O)=C1C (configuration not stated) | inactive
6 | CC(C)OC(=O)[C@H](C)NC(=O)N1CCc2nc(-c3ccccc3)c3c(c2C1)CO[C@@H](C)C3 | inactive
7 | COC(=O)N[C@@H](c1ccccc1)[C@]1(C(C)=O)CCCC1=O | inactive
8 | COC(=O)[C@@]1(C=C[C@@H](C)[C@H](OC)c2ccccc2Br)[C@@H]2OCCC[C@@H]21 | inactive
9 | CC(C)=CCCC(C)=CCN1C(=O)[C@]2(O[C@H](C)CC3=CCCC32)c2c(Br)cccc21 (some centres not stated) | inactive
10 | CCN1C(=NCCCCO)NC(c2cccc(C(F)(F)F)c2)C(C(=O)OC)=C1C (configuration not stated) | inactive
11 | CC(=O)OC[C@H]1O[C@H](CCON=C(C)CCC(=O)OC[C@H]2O[C@H](C#Cc3ccccc3)C=C[C@H]2Oc2ccc(C)cc2)C=C[C@H]1OC(C)=O | inactive
12 | C=C(C(C)=O)C(O)c1ccco1 (configuration not stated) | inactive
13 | COCCN1C(=O)NC(c2cccc(C(F)(F)F)c2)C(C(C)=O)=C1C (configuration not stated) | inactive
14 | CC1=CC[C@@H](COc2ccccc2)O[C@@]2(C1)C(=O)Nc1cccc(Br)c12 | inactive
15 | C=CCN1C(=O)CC[C@@]23C1=NC(C(=O)OC)=C(C(=O)OC)[C@@H]2N(CC#CC)c1ccccc13 | inactive
16 | COc1cccc([C@@H]2Oc3ccc(OC)cc3[C@H](O)[C@@H]2O)c1 | inactive

Row | SMILES | Potency
17 | N#Cc1ccc2c(c1)C[C@]1(c3ccsc3)Oc3c(c(=O)oc4ccccc34)[C@H]2O1 | inactive
18 | COCCN1C(=O)NC(c2ccc(Br)cc2)C(C(C)=O)=C1C (configuration not stated) | inactive
19 | C=CCOC(=O)N[C@H](c1cccc(C(F)(F)F)c1)C(C(C)=O)C(C)=O | inactive
20 | CCC(=O)OC1(C)C(=O)C=C2C=C(c3ccc(C#N)cc3)OC=C2C1=O (configuration not stated) | inactive
21 | COC(=O)[C@@H]1C=C[C@H](C)[C@H](CCOc2ccccc2)O1 | inactive
22 | COC(=O)CC=C[C@@H](C)[C@@H](C=NOC[C@@H](O)COCc1ccco1)NS(=O)(=O)c1ccc(C)cc1 | inactive
23 | C=CC[C@@H]1C=C(C(=O)OC)N(C(=O)C(F)(F)F)[C@@H](c2ccccc2Br)[C@@H]1C | inactive
24 | CCN(CC)CCCN1C(=O)C2=C(C1=O)C1N(C)c3ccccc3[C@@]13C[C@@H](CO)N(C(=O)CCC(=O)OC)C3=N2 (some centres not stated) | inactive
25 | COc1cccc([C@@H]2Oc3ccc(OC)cc3C(=O)[C@@H]2OC(=O)N[C@H]2CCCc3ccccc32)c1 | inactive
26 | CC(=O)Nc1ccc(S(=O)(=O)N2CCc3nc(-c4ccccc4)c4c(c3C2)CO[C@@H](C)C4)cc1 | inactive
27 | CC(=O)OC[C@H]1O[C@H](CC=NOC[C@@H](O)COCc2ccco2)C=C[C@H]1OC(C)=O | inactive
28 | CCOC(=O)N1C2=NC(C(=O)OC)=C(C(=O)OC)[C@@H]3N(C)c4ccccc4[C@]23C[C@H]1C(=O)OC | inactive
29 | COC[C@@H](O)[C@H]1OCc2cc(OC)ccc2[C@H]1C=Cc1ccccc1 | inactive
30 | C=C(C)C(=O)OC[C@H]1CN2[C@H](c3ccc(Br)cc3)[C@H](C)CC[C@H]2C(=O)O1 | 1510 nM (active)
31 | CCCCC#C[C@@H]1C=C[C@H](Oc2ccc(C(=O)OC)cc2)[C@@H](COC(=O)OCC)O1 | inactive
32 | COC(=O)C12C[C@H](C)C3C(C)C(c4ccccc4C31)N2C(=O)C(F)(F)F (some centres not stated) | inactive

From PubChem BioAssay (NCATS)
